Screening results (PubChem)
In the library only some 2.4% were active in any assay of this set; here they are far more common.
MITF TRPM1 HTS: activators of MITF-driven TRPM1 promoter reporter, primary screen, cell-based, SK-MEL-5, luciferase, single point | SK-MEL-5 TRPM1-promoter luciferase, 24 h; % of positive control, neutral wells = 0 | activation, % at 12.5 µM | 300,000 tested, 0.75% active | AID 588334, 2011;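 active = mean activation of at least 80% with every replicate also reaching 80%; inconclusive = mean reaches 80% but some replicate falls short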;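 note: 0% = neutral control wells and 100% = parthenolide positive control wells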
NSD2 inh: NSD2 histone methyltransferase inhibitors, primary screen, biochemical, AlphaScreen, single concentration, set 2; Histone-lysine N-methyltransferase NSD2 (Homo sapiens), O96028; NSD2 peptide methylation, 120 min; inhibition, % at 12.5 µM; 310,000 tested, 0.54% active; AID 743445, 2014
Wnt bcat act: Wnt/beta-catenin pathway activators, primary screen, cell-based, plate reader, single point; Wnt/beta-catenin reporter cell assay, activator; 300,000 tested, 1.2% active; activation, % at 9.35 µM; in the data active = activation above about 30%, passing the limit was not always enough; inconclusive = no clear call, values can overlap the other calls;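 note: 0% = neutral control wells and 100% = positive control wells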
GSIS activator: GLuc luminescence reporter in INS-1E cells, primary screen for activators of glucose-dependent secretion of insulin; INS-1E GLuc reporter insulin secretion, 2-3 h; activation, % at 16.6 µM; 370,000 tested, 0.61% active; AID 743287, 2014;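 active = lowest replicate activation of at least 40%, so every replicate reaches that level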;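 note: 0% = median of neutral control wells and 100% = median of IBMX positive control wells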
Dyrk1A ADPGlo: rat Dyrk1A kinase inhibitors, primary screen, biochemical, single point, plate reader. Dual specificity tyrosine-phosphorylation-regulated kinase 1A (Rattus norvegicus), Q63470. ADP-Glo luminescence, NFATc1 peptide. inhibition, % at 12.5 µM. 310,000 tested, 0.43% active;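 note: plate controls were vehicle with enzyme for no effect and no enzyme for full effect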
miR-122 sensor: miR-122 Renilla sensor signal increase in Huh7, primary screen, miR-122 inhibitor project, cell-based, single point, plate reader. Huh7 miR-122 Renilla luciferase sensor, 48 h; neutral wells = 0, positive control = 100. activation (reporter increase), % at 12.5 µM. 340,000 tested, 0.3% active;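 active = mean replicate activation score at least 90 and every replicate individually at or above 90; inconclusive = only one of the two criteria met; inactive = neither criterion met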;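 note: higher luciferase means less miR-122 activity so hits act as miR-122 inhibitors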
* hit, by the source's call; ? = inconclusive; nt = no result shown; [ ] = another dose, or the depositor's remark. Cut-off read from the data, not from the text of the source, unless noted: active = inhibition above about 50%; inactive = the rest.

SMILES | MITF TRPM1 HTS | NSD2 inh | Wnt bcat act | GSIS activator | Dyrk1A ADPGlo | miR-122 sensor
COc1ccc(Cl)cc1NC(=O)CN(C)C(=O)Cn1[nH]c(=O)c2ccccc2c1=O | -7 | 1 | 18 | 57 | 0 | 0
C[C@H](CO)N1C[C@H](C)[C@H](CN(C)C(=O)CCC(F)(F)F)OCCCC[C@H](C)Oc2ccc(N(C)C)cc2C1=O | nt | nt | nt | -3 | nt | 1[16.7 µM]
NC(=O)COC(=O)c1cccc(S(=O)(=O)N2CCN(c3ccc(F)cc3)CC2)c1 | 18 | -3 | 0 | 6 | 0 | -8
CCCOc1ccc(-c2nnc(N)s2)cc1 | 60 | -2 | 36* | nt | 0 | 2
O=C(OCCc1ccccc1)c1cc(O)c(O)c(O)c1 | 42 | nt | 51* | -39 | 4 | -6
C/C=C/c1ccc2c(c1)O[C@@H](CN(C)Cc1ccc(C(=O)O)cc1)[C@@H](C)CN([C@@H](C)CO)S2(=O)=O | nt | nt | nt | 5 | nt | -5[16.7 µM]
c1ccc(-c2nc(-c3ccncc3)no2)cc1 | 75 | -1 | nt | 7 | 12 | -8
Cc1ccsc1C(=O)OCC(=O)c1ccc[nH]1 | 109* | -1 | 38* | 2 | -4 | -4
COc1ccc2nc(N3C(=O)CNC3=S)sc2c1 | nt | 39 | 54* | 12 | 11 | -9
COc1ccc(C(=O)COC(=O)c2sccc2C)cc1OC | 103* | -2 | 45* | nt | nt | 0
O=c1c(O)c(-c2ccccc2)oc2cc(O)ccc12 | nt | nt | 9 | nt | nt | -4
CCN(CC)C(=O)c1ccccc1NS(=O)(=O)c1cccs1 | -10 | -1 | 0 | 18 | -3 | 11
Cc1ccc(OCC(=O)Nc2cccnc2Cl)cc1C | 87* | -2 | 10 | -4 | -2 | 1
Cc1cc(NC(=S)NC(=O)C2CCCC2)ccc1Br | nt | -4 | nt | nt | nt | nt
C[C@H](CO)N1C[C@H](C)[C@@H](CN(C)Cc2cncnc2)Oc2cc(/C=C/c3ccccc3)ccc2S1(=O)=O | nt | nt | nt | -11 | nt | 32[16.7 µM]
COCC(C)NC(=O)c1cc2cccc([N+](=O)[O-])c2[nH]1 (centres undefined) | -25 | 2 | 1 | -7 | -3 | nt
COc1ccc(NC(=O)Nc2ccc3c(c2)CC(=O)N([C@@H](C)CO)C[C@@H](C)[C@H](CN(C)C(=O)NC(C)C)O3)cc1 | nt | nt | nt | 3 | nt | 101*[16.7 µM]
CN(CC(=O)Nc1ccccc1Br)C(=O)c1cc2c(s1)CCCCC2 | ? | -1 | 43* | -37 | 5 | -13
Cc1ccc(NC(=O)CSCC(=O)Nc2nnc(C)s2)cc1 | -1 | -1 | -2 | 47* | -2 | -1
COc1ccc2ccccc2c1/C=N/Nc1cccc(C(=O)O)c1 | 93* | 7 | 7 | 13 | 5 | -5
C[C@H]1CN([C@@H](C)CO)C(=O)c2cc(C#CC(C)(C)O)cnc2O[C@@H]1CN(C)C(=O)C1CCCCC1 | nt | nt | nt | 10 | nt | -3[16.7 µM]
CC1(C)CC[C@]2(C(=O)O)CC[C@]3(C)C(=CC[C@@H]4[C@@]5(C)CC[C@H](O[C@@H]6O[C@H](C(=O)O)[C@@H](O)[C@H](O[C@@H]7OC[C@H](O)[C@H](O)[C@H]7O)[C@H]6O)C(C)(C)[C@@H]5CC[C@]43C)[C@@H]2C1 | -1 | nt | -12 | 200* | -8 | 2
Nc1[nH]n(-c2ccccc2)c(=O)c1N=Nc1ccc(F)cc1 | nt | 5 | nt | nt | nt | nt
COCC(=O)N(C)C[C@@H]1Oc2ncc(-c3ccccc3C)cc2C(=O)N([C@H](C)CO)C[C@H]1C | nt | nt | nt | 13 | nt | -1[16.7 µM]
C(=N\Nc1ccccc1)/c1ccc(N2CCOCC2)cc1 | 109* | nt | nt | nt | -3 | -2
SMILES | MITF TRPM1 HTS | NSD2 inh | Wnt bcat act | GSIS activator | Dyrk1A ADPGlo | miR-122 sensor
COc1ccc(N2CCN(C(=O)c3csc4ccccc34)CC2)cc1 | -8 | 6 | 0 | nt | 4 | 162*
Clc1ccc(-c2nnc(SCc3ccon3)o2)c(Cl)c1 | 38 | 7 | nt | nt | 10 | 0
Cc1ccc(Cn2c(N)c(S(=O)(=O)c3cccs3)c3nc4ccccc4nc32)cc1 | -28 | -3 | -8 | nt | nt | 27
Cc1ccc(NC(=O)Nc2ccc3c(c2)CCC3)cc1C | 9 | -3 | 5 | -9 | -3 | 1
O=C(CCN1CCCCC1)NCC[C@H]1CC[C@@H](NC(=O)Cc2cccnc2)[C@@H](CO)O1 | nt | nt | nt | 0 | nt | 1[16.7 µM]
O=C(NCc1ccco1)/C(=C/c1ccc(C(F)(F)F)cc1)c1nc2ccccc2[nH]1 | 14 | 6 | 34* | -22 | -1 | nt
CCOc1ccccc1N(CC(=O)Nc1cccnc1)S(C)(=O)=O | -2 | -1 | 3 | nt | -5 | 9
Cn1cnnc1SCC(=O)Nc1ccc2nc(SCc3ccccc3F)sc2c1 | 106* | 1 | 25 | -2 | 6 | 0
Cc1nc(NCCCn2ccnc2)c2ccccc2n1 | 4 | -1 | nt | 6 | 11 | -1
C[C@H]1CCCCO[C@H](CN(C)S(=O)(=O)c2cn(C)cn2)[C@@H](C)CN([C@@H](C)CO)C(=O)c2cc(NC(=O)CCCN(C)C)ccc2O1 | nt | nt | nt | 33 | nt | -2[16.7 µM]
O=C(C[C@@H]1C[C@H]2c3cc(NS(=O)(=O)c4ccc(F)cc4)ccc3O[C@H]2[C@@H](CO)O1)N1CCCCC1 | nt | nt | nt | 8 | nt | 4[16.7 µM]
c1ccc(CCc2nc(-c3ccccn3)no2)cc1 | 128* | 3 | nt | nt | -9 | -1
O=C(NNC(=O)c1ccccc1Cl)c1ccncc1 | 2 | 5 | -2 | 7 | 0 | 5
C[C@H]1CN([C@@H](C)CO)C(=O)c2cc(NC(=O)CCN3CCOCC3)ccc2O[C@H]1CN(C)S(=O)(=O)c1cccs1 | nt | nt | nt | 11 | nt | -7[16.7 µM]
CN(c1ccccc1)c1nc(N)c([N+](=O)[O-])c(N2CCCC2)n1 | 49 | 9 | 26 | -11 | 14 | -1
COc1ccc(NC(=S)Nc2ccc3nccnc3c2)cc1 | 88* | -1 | nt | -15 | 14 | -1
Cc1ccc2cc(CCNC(=O)c3ccco3)c(=O)[nH]c2c1 | 103* | -4 | nt | nt | -1 | -4
CC1CCCCC1NC(=S)Nc1ccc(SC(F)F)cc1 (centres undefined) | 40 | -3 | nt | nt | 1 | 115*
COc1ccccc1OCC(=O)N/N=C/C=C/c1ccc([N+](=O)[O-])o1 | -75 | 5 | 69* | -6 | 4 | 13
O=C(NCc1ccco1)c1ccc2c(=O)n(CCC3=CCCCC3)c(=O)[nH]c2c1 | 2 | nt | -4 | 68* | -9 | -6
C[C@H]1CC=CC[C@@H](c2cccc(Cl)c2)NC(=O)[C@H](C)N(C)C(=O)c2ccccc2O1 (mixture of isomers) | nt | nt | nt | -24 | nt | nt
CN(C1=C(N2CCCCC2)C(=O)c2ccccc2C1=O)c1ccccc1 | -16 | 0 | -1 | nt | 0 | -7
Cc1ccc(C(=O)Nc2nc3ccc(S(C)(=O)=O)cc3s2)o1 | nt | 3 | 53* | nt | 9 | 2
